# Among all 1,800 compounds or so, about 15 (0.8%) were called active. No rule for the calls is given here. Only a sample is shown. Entries that show only a call come without a potency. Potency and affinity values are given separately.
# Test: antiviral activity against H1N1 influenza, dose response, cell-based, strain KY136 (AID 540257)
# Conditions: H1N1 KY136 influenza antiviral cell assay, % inhibition; series mostly up to 40 µM
row,Compound,outcome
1,CC(=O)NC(c1ccccc1)c1cc([N+](=O)[O-])c2cccnc2c1O (stereo not drawn),inactive
2,Nc1[nH]c(N=NC(=O)c2ccccc2O)c2ccccc12,inactive
3,COc1cc(-c2n[nH]c(=S)n2-c2cccc(C(F)(F)F)c2)cc(OC)c1OC,inactive
4,CN1CCN(NC(=O)CN2C(=O)/C(=C/c3ccccc3Cl)SC2=S)CC1,inactive
5,O=C(CCCN1C(=O)/C(=C/c2ccc3c(c2)OCO3)SC1=S)Nc1ccc(C(=O)O)cc1,inactive
6,CCOC(=O)c1ccc(Nc2c(CC)c(C)nc3ncnn23)cc1,inactive
7,COc1ccccc1N1CCN(C(=O)CCCn2c(=O)[nH]c3ccsc3c2=O)CC1,inactive
8,O=C1CCCC2=C1C1(CCCCC1)N=C(Nc1nc3ccccc3s1)N2,inactive
9,O=C(O)c1cccc2c1/C(=N/O)c1ccccc1-2,inactive
10,O=C(COC(=O)c1ccc([N+](=O)[O-])cc1)Nc1cccnc1Cl,inactive
11,C[n+]1c(/C=C/c2ccc(O)cc2)ccc2ccccc21,inactive
12,COc1cc(C=NO)nc(-c2ccccn2)c1,inactive
13,O=[N+]([O-])c1cccc(C=Nc2cc3c(cc2Br)OCCO3)c1,inactive
14,CCOc1ccccc1CNC(=O)c1ccc2c(c1)N(CC)CCS2,inactive
15,Clc1ccc(-c2nnc(N3CCCC3)nn2)cc1,inactive
16,CCCS(=O)(=O)n1nc(-c2ccccc2)cc1N,inactive
17,O=C(Nc1ccc(N2CCOCC2)cc1)Nc1ccc(Cl)c(Cl)c1,inactive
18,O=C1CC(c2ccccc2)Cc2nc(NCc3ccco3)ncc21 (stereo not drawn),inactive
19,Nc1nc(Nc2ccccc2)nc(NCc2ccco2)c1[N+](=O)[O-],inactive
20,C=CC[n+]1c(/C=C2\C=Cc3cc(C)ccc3N2CC)ccc2ccccc21,inactive
21,O=C1C(=C(c2ccccc2)c2ccccc2)Nc2ccccc21,inactive
22,O=C(CN1CCN(S(=O)(=O)c2ccccc2)CC1)Nc1ccc(N2CCOCC2)cc1,inactive
23,O=S(=O)(c1cccs1)N1CCN(CC(O)COc2cc(Cl)ccc2Cl)CC1 (stereo not drawn),inactive
24,O=C(CCc1ccccc1)Nc1cc2c(cc1Cl)OCCO2,inactive

row,Compound,outcome
1,O=C(COC(=O)[C@H](Cc1c[nH]c2ccccc12)NC(=O)c1cccs1)NCc1ccccc1,inactive
2,O=C(Nc1ccccc1C(=O)NCc1cccnc1)c1ccc(Cl)cc1Cl,inactive
3,c1ccc(Cn2nnc3c(N4CCCCCC4)ncnc32)cc1,inactive
4,CCOC(=O)N1CCN(c2cc(=O)n(-c3ccc(C)cc3)c(=O)[nH]2)CC1,inactive
5,O=C1C(Nc2ccc(O)cc2)=C/C(=N/S(=O)(=O)c2cccs2)c2ccccc21,inactive
6,O=C(NC(=S)NNC(=O)c1cnccn1)c1ccc(Cl)cc1,inactive
7,O=C1CSC(=S)N1N=Cc1ccccc1O,inactive
8,O=C(Nc1cccc(Cl)c1)c1cc(N=Nc2ccc([N+](=O)[O-])cc2Cl)ccc1O,inactive
9,CC(=O)N1CCC(N(CCCOC(C)C)C(=O)Nc2ccc(Cl)cc2)CC1,inactive
10,CCOC(=O)c1c(C2CC2)csc1NC(=O)COC(=O)c1ccc[n+]([O-])c1,inactive
11,COCc1cc(=O)[nH]c(Nc2nc3ccccc3o2)n1,inactive
12,O=[N+]([O-])c1ccc(O)c(/C=N/Nc2nn[nH]n2)c1,inactive
13,Cc1ccc(C(=O)Nc2nc(-c3ccccn3)cs2)o1,inactive
14,COc1ccc(CC(=O)N2N=C(C)CC2(O)c2cccnc2)cc1OC (stereo not drawn),inactive
15,CCOc1ccc(OCCOCCn2ccnc2)cc1,inactive
16,Cc1ccc(S(=O)(=O)N2CCN(C(=O)c3ccc(N4CCCC4)c([N+](=O)[O-])c3)CC2)cc1,inactive
17,COc1ccc(CNC(=O)Cn2ccc([N+](=O)[O-])n2)cc1OC,inactive
18,CCN(C(C)=O)c1cnc(C=NNC(N)=S)c2ccccc12,inactive
19,Cc1cc2ncn(C(=O)c3c(-c4ccccc4Cl)noc3C)c2cc1C,inactive
20,Oc1c(C(Nc2ccccn2)c2ccccn2)ccc2cccnc12 (stereo not drawn),inactive
21,COc1ccc(N2CCN(CCNC(=O)Nc3ccc([N+](=O)[O-])cc3OC)CC2)cc1,inactive
22,CCOc1ccc(N=Cc2c(O)cc(C)oc2=O)cc1,inactive
23,CN(C)c1ccc(N=Nc2ccccc2C(=O)OCC(=O)N(C)c2ccccc2)cc1,inactive
24,NC(=O)NC(=O)CC1S/C(=N/N=C2\CSC(=O)N2)NC1=O (stereo not drawn),inactive

row,Compound,outcome
1,CC(=O)Oc1ccc(NC(=O)Cc2ccccc2)cc1,inactive
2,COc1ccc2cc3c(N)nn(C(=O)Cc4ccccc4OC)c3nc2c1,inactive
3,CN(C)c1ccc(CN2CC=C(c3ccc(F)cc3)CC2)cc1,inactive
4,CC(NS(C)(=O)=O)C(c1cccs1)N1CCN(c2ccccc2)CC1 (stereo not drawn),inactive
5,Cc1ccccc1NC(=S)N/N=C/c1ccc(O)cc1O,inactive
6,O=C(N/N=C/c1ccco1)Nc1ccccc1,inactive
7,COc1ccc(C2C3=C(CC(C)(C)CC3=O)Oc3ncn(Cc4ccco4)c(=N)c32)cc1 (stereo not drawn),inactive
8,Cc1ccccc1CNC(=O)CCC(=O)N1CCOc2ccc(Cl)cc21,inactive
9,CCC(C)NC(=O)CN1C(=O)COc2ccc(S(=O)(=O)N3CCOCC3)cc21 (stereo not drawn),inactive
10,CS(=O)(=O)N1CCC(Oc2cccc(C(=O)NCCCC3CCCC3)c2)CC1,inactive
11,CC(/C=C/c1ccccc1)=N\NC(=O)Cn1nc(C)cc1C,inactive
12,O=C(Cn1c(=O)c(C(F)(F)F)nc2ccccc21)N1CCC2(CC1)OCCO2,inactive
13,Cc1cccn2c(=O)c(C=C(C#N)C#N)c(N3CCN(c4ccccc4)CC3)nc12,inactive
14,CCCCN1C(=O)NC2NC(=O)NC21 (stereo not drawn),inactive
15,CC(C)C(C(=O)Nc1ccccc1F)N1C(=O)c2ccccc2C1=O (stereo not drawn),inactive
16,O=C(Nc1ccccc1)c1ccc[n+](Cc2ccc([N+](=O)[O-])cc2)c1,inactive
17,O=C1C(NS(=O)(=O)c2cccs2)=C(N2CCN(c3ccccc3)CC2)C(=O)c2ccccc21,inactive
18,Fc1cccc(Nc2ncnc3c2cnn3-c2ccccc2)c1,inactive
19,O=C1c2ccccc2C(=O)c2c1cccc2N1CCOCC1,inactive
20,O=C(N/N=C/C1C(=O)NC(=S)N(c2ccccc2)C1=O)c1cc(Br)c(O)c(Br)c1 (stereo not drawn),inactive
21,CCOC(=O)c1sc(NC(=O)c2ccc3ncsc3c2)nc1C,inactive
22,O=[N+]([O-])c1cc(Br)c2nsnc2c1N1CCOCC1,inactive
23,CCOC(=O)CC(NS(=O)(=O)c1ccc(NC(C)=O)cc1)c1ccc(OCC)cc1 (stereo not drawn),inactive
24,CN(C)c1ccc(C=c2c3ccccc3n3c2c2c([n+]3C)CCCC2)cc1,inactive

row,Compound,outcome
1,O=C(NC1CC1)C(=O)c1c(-c2ccccc2)[nH]c2ccccc12,inactive
2,Cc1nn(Cc2ccccc2)c(C)c1N,inactive
3,S=c1sscc1-c1ccccc1,inactive
4,COc1ccc(/C=C/C(=O)OCC(=O)NCCc2ccccc2)c(OC)c1,inactive
5,COc1ccc(S(=O)(=O)N2CCOCC2)cc1NC(=O)CN1CCN(C)CC1,inactive
6,COc1ccc(CSC2=NCCN2)cc1Cl,inactive
7,C=CCn1c(N)c(C(=O)NCCC2=CCCCC2)sc1=S,inactive
8,O=C(CN1C(=O)c2cccc3cccc(c23)C1=O)N1CCN(Cc2ccc3c(c2)OCO3)CC1,inactive
9,CCCn1nc([N+](=O)[O-])c(C(C#N)c2nc3ccccc3s2)c(Cl)c1=O (stereo not drawn),inactive
10,Cc1c(N2C(=O)/C(=C/c3ccccc3)SC2=S)c(=O)n(-c2ccccc2)n1C,inactive
11,O=C(NCCN1CCOCC1)c1cc2sccc2n1Cc1ccc(Cl)cc1,inactive
12,CCOC(=O)CCSCC(=O)Nc1nnc(C)s1,inactive
13,O=C(CSc1ccccc1)Nc1nnc(/C=C/c2ccccc2)s1,inactive
14,Cc1nc(CNS(=O)(=O)c2ccc3ccccc3c2)cs1,inactive
15,CCc1nccn1C(=O)c1cnn2c(C(F)F)cc(-c3ccc(C)cc3)nc12,inactive
16,Cc1c(N/N=C(\C#N)C(=O)c2ccccc2)c(=O)n(-c2ccccc2)n1C,inactive
17,COc1ccc2sc(NC(=O)c3ccco3)nc2c1,inactive
18,CCCc1ccc2oc(C(=O)NCc3nnc(C)o3)c(C)c2c1,inactive
19,O=C(N/N=C/c1cc(Br)c(O)c(Br)c1O)c1cccnc1,inactive
20,CCn1c(C(C)NC(=O)c2cccc(C)c2)nc2ccccc21 (stereo not drawn),inactive
21,COc1ccc(C(CCNCc2ccc(N(C)C)cc2)C(C)C)cc1 (stereo not drawn),inactive
